Measured values from PubChem BioAssay (NCATS).
Inconclusive results are not listed. A number with no mark means an inactive call. Activity calls are given as the source filed them. Calls follow the shape of the dose curve; as a rule, active = well fitted curve in the direction sought with a large enough effect; inconclusive = small, poorly fitted or top-dose-only effect, or another doubt; inactive = no such curve, though single readings can be large; an effect the other way counts as inactive or inconclusive.

Legend:
[1] = tested on: UISO; assay: qHTS assay to identify novel small-molecules to repurpose for Merkel cell carcinoma treatment (AID 1296009); details: MCC and control cell lines, CellTiter-Glo viability, 72 h; series mostly up to 46 µM; also: nearly all actives have a fitted effect of over 60% in size
Method in brief: (§1)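 Cells were incubated with compound for 72 hr at 37 degree celsius before CellTiter-Glo addition. Luminescence was normalized with no-cell wells as full cytotoxicity and DMSO as baseline.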

[2] = tested on: CASKI; assay: Primary qHTS to identify gynecologic anti-cancer compounds using libraries of approved drugs and bioactive compounds (AID 1345084); details: Gynecologic cancer cell panel viability, ATPlite luminescence, 48 h; series mostly up to 57.5 µM; also: nearly all actives have a fitted effect of over 55% in size
Method in brief: (§2)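 Five-point cytotoxicity, 48 h drug exposure at 37 C, 5% CO2, on cells seeded 16 h beforehand. ATP content read by ATPlite luminescence.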

[3] = tested on: Es-2; assay: as above; details: Gynecologic cancer cell panel viability, ATPlite luminescence, 48 h; series mostly up to 57.5 µM
Method in brief: as §2

[4] = tested on: HeLa; assay: as above; details: Gynecologic cancer cell panel viability, ATPlite luminescence, 48 h; series mostly up to 57.5 µM
Method in brief: as §2

[5] = tested on: Hek293T; assay: as above; details: Gynecologic cancer cell panel viability, ATPlite luminescence, 48 h, control line for the selectivity index; series mostly up to 57.5 µM
Method in brief: as §2

[6] = tested on: JEG-3; assay: as above; details: Gynecologic cancer cell panel viability, ATPlite luminescence, 48 h; series mostly up to 57.5 µM
Method in brief: as §2

[7] = tested on: OV90; assay: as above; details: Gynecologic cancer cell panel viability, ATPlite luminescence, 48 h; series mostly up to 57.5 µM
Method in brief: as §2

[8] = tested on: PA-1; assay: as above; details: Gynecologic cancer cell panel viability, ATPlite luminescence, 48 h; series mostly up to 57.5 µM
Method in brief: as §2

[9] = tested on: Tov112D; assay: as above; details: Gynecologic cancer cell panel viability, ATPlite luminescence, 48 h; series mostly up to 57.5 µM
Method in brief: as §2

[10] = qHTS assay to identify inhibitors of the type 1 interferon - major histocompatibility complex class I in skeletal muscle: Counter screen cell viability and HiBit confirmation (AID 1347412); details: iHSKM muscle cells + IFN-b, HiBiT or CellTiter-Glo, 24 h; for Potency: HiBiT; for activity change, negative = inhibition: Viability, at 45.9 µM (top of the series); as to all read-outs here: nearly all actives have a fitted effect of over 60% in size
Method in brief: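 HLA-B*08:01–HiBiT knock-in immortalized human myoblasts (C25cl48) stimulated with 4.0 ng/ml human IFN-beta and dosed with compound in a 12-point 1:3 titration (top final 46 uM). After 24 hrs at 37 C, HiBiT lytic luminescence or CellTiter Glo ATP read out.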

[11] = tested on: Tov-21-G; assay: Primary qHTS to identify gynecologic anti-cancer compounds using libraries of approved drugs and bioactive compounds (AID 1345084); details: Gynecologic cancer cell panel viability, ATPlite luminescence, 48 h; series mostly up to 57.5 µM; also: nearly all actives have a fitted effect of over 55% in size
Method in brief: as §2

[12] = tested on: C33A; assay: as above; details: Gynecologic cancer cell panel viability, ATPlite luminescence, 48 h; series mostly up to 57.5 µM
Method in brief: as §2

[13] = tested on: SKOV3; assay: as above; details: Gynecologic cancer cell panel viability, ATPlite luminescence, 48 h; series mostly up to 57.5 µM
Method in brief: as §2

[14] = tested on: CAOV3; assay: as above; details: Gynecologic cancer cell panel viability, ATPlite luminescence, 48 h; series mostly up to 57.5 µM
Method in brief: as §2

[15] = tested on: WaGa; assay: qHTS assay to identify novel small-molecules to repurpose for Merkel cell carcinoma treatment (AID 1296009); details: MCC and control cell lines, CellTiter-Glo viability, 72 h; series mostly up to 46 µM; also: nearly all actives have a fitted effect of over 60% in size
Method in brief: as §1
% is scaled to controls: 0 for no effect and ±100 for the full control effect; potency is read from the fitted curve at half-maximal effect.

Row | Compound | Potency [1] | Potency [2] | Potency [3] | Potency [4] | Potency [5] | Potency [6] | Potency [7] | Potency [8] | Potency [9] | Potency [10] | activity change, negative = inhibition [10] [%] | Potency [11] | Potency [12] | Potency [13] | Potency [14] | Potency [15]
1 | CN1CCN(Cc2ccc(NC(=O)Nc3ccc(Oc4cc(NC(=O)C5CC5)ncn4)cc3)cc2C(F)(F)F)CC1 | 0.332 µM (active) | 1.78 µM (active) | 1.58 µM (active) | 0.891 µM (active) | 1.41 µM (active) | 2.82 µM (active) | 0.631 µM (active) | 0.794 µM (active) | 0.708 µM (active) | 0.442 µM (active) | 13.9 | – | – | – | – | –
2 | O=C(O)c1ccc2c(c1)nc(Nc1cccc(Cl)c1)c1ccncc12 | 4.18 µM (active) | 35.5 µM (active) | – | – | – | inactive | – | – | – | – | – | 22.4 µM (active) | – | – | – | –
3 | COc1cc2c(Oc3ccc(-c4cnc(Nc5ccc(F)cc5)n(C)c4=O)cc3F)ccnc2cc1OCCCN1CCOCC1 | 11.8 µM (active) | inactive | – | – | inactive | inactive | inactive | – | – | – | – | – | inactive | inactive | – | –
4 | O=C(Nc1cn[nH]c1-c1nc2ccc(CN3CCOCC3)cc2[nH]1)NC1CC1 | 8.33 µM (active) | 2 µM (active) | 14.1 µM (active) | – | 7.94 µM (active) | – | 11.2 µM (active) | 8.91 µM (active) | 11.2 µM (active) | 1.98 µM (active) | 61.5 | 2.24 µM (active) | 14.1 µM (active) | 10 µM (active) | – | –
5 | CC1(O)CC(c2nc(-c3ccc4ccc(-c5ccccc5)nc4c3)c3c(N)nccn23)C1 (stereo unspecified) | 0.662 µM (active) | inactive | inactive | – | inactive | inactive | inactive | inactive | inactive | – | -13.8 | inactive | inactive | inactive | – | –
6 | CCOC(=O)C1=C(C)NC2=C(C(=O)CC(C)(C)C2)C1c1ccc(-c2ccccc2)cc1 (stereo unspecified) | inactive | – | – | – | 28.2 µM (active) | inactive | inactive | – | 31.6 µM (active) | 2.49 µM (active) | -16.2 | – | – | 10 µM (active) | – | –
7 | Cc1c(CN2CCN(S(C)(=O)=O)CC2)sc2c(N3CCOCC3)nc(-c3cnc(N)nc3)nc12 | 0.264 µM (active) | 0.708 µM (active) | – | 2 µM (active) | 0.501 µM (active) | – | 1.41 µM (active) | 1.58 µM (active) | – | – | – | 2 µM (active) | 1.58 µM (active) | 0.562 µM (active) | – | –
8 | Nc1ncnc2c1c(-c1cccc(OCc3ccccc3)c1)cn2C1CC(CN2CCCC2)C1 (stereo unspecified) | 10.5 µM (active) | – | inactive | – | – | – | – | – | inactive | 22.2 µM (active) | – | – | inactive | – | – | –
9 | CC(C)CC(=O)Nc1n[nH]c2c1CN(C(=O)C1CCN(C)CC1)C2(C)C | 5.26 µM (active) | – | 7.08 µM (active) | 3.16 µM (active) | 3.98 µM (active) | inactive | 7.94 µM (active) | 0.447 µM (active) | 7.94 µM (active) | 0.701 µM (active) | 10.8 | – | 6.31 µM (active) | – | – | –
10 | CC(C)c1cc(C(=O)N2Cc3ccc(CN4CCN(C)CC4)cc3C2)c(O)cc1O | 0.469 µM (active) | – | – | – | – | – | 0.501 µM (active) | 0.501 µM (active) | – | – | – | 0.355 µM (active) | – | – | – | –
11 | Nc1nc(Nc2ccc(S(N)(=O)=O)cc2)nn1C(=O)c1c(F)cccc1F | 13.2 µM (active) | – | – | 22.4 µM (active) | – | inactive | – | 28.2 µM (active) | – | 2.49 µM (active) | 19 | – | – | inactive | – | –
12 | CNC(=O)c1ccccc1Nc1nc(Nc2ccc(N3CCOCC3)cc2OC)ncc1Cl | 1.48 µM (active) | 10 µM (active) | – | 5.01 µM (active) | – | inactive | 1 µM (active) | 14.1 µM (active) | – | 1.4 µM (active) | – | 12.6 µM (active) | – | 11.2 µM (active) | – | –
13 | O=C(Nc1cc(C(F)(F)F)cc(C(F)(F)F)c1)c1cc(Cl)ccc1O | 2.35 µM (active) | 3.55 µM (active) | 5.01 µM (active) | 2.24 µM (active) | 2.51 µM (active) | – | 8.91 µM (active) | 1.58 µM (active) | 3.55 µM (active) | 15.7 µM (active) | – | 8.91 µM (active) | 3.16 µM (active) | 3.55 µM (active) | – | –
14 | CNC(=O)CN1CCC(Oc2cc3c(Nc4cccc(Cl)c4F)ncnc3cc2OC)CC1 | 0.118 µM (active) | – | inactive | inactive | inactive | inactive | inactive | inactive | inactive | – | – | – | – | 14.1 µM (active) | inactive | –
15 | COc1ccc(C=Cc2cc(OC)c(OC)c(OC)c2)cc1O | – | – | – | – | – | – | – | – | – | – | – | – | – | – | – | inactive
16 | C=CC(=O)Nc1cccc(Oc2nc(Nc3ccc(N4CCN(C)CC4)cc3OC)ncc2Cl)c1 | – | 17.8 µM (active) | inactive | inactive | inactive | inactive | inactive | inactive | – | – | – | – | inactive | 15.8 µM (active) | – | 2.96 µM (active)
17 | NC(=O)c1cccc2cn(-c3ccc([C@@H]4CCCNC4)cc3)nc12 | – | inactive | – | inactive | inactive | inactive | inactive | – | – | – | – | inactive | inactive | inactive | – | 10.5 µM (active)
